Source: PubChem (National Center for Advancing Translational Sciences (NCATS))
Most compounds without a hit are left out; they make up all but 2.4% or so of the library.
D2 antagonist: antagonists of human D2 dopamine receptor | 340,000 tested, 2% active | AID 485344 | HEK293 TREx D2 cells, calcium flux, dopamine EC80 | inhibition, % at 10 µM; in the data active = inhibition above about 30%; inactive = below that, where a call was filed
Target sequence (P14416 whole entry, looked up): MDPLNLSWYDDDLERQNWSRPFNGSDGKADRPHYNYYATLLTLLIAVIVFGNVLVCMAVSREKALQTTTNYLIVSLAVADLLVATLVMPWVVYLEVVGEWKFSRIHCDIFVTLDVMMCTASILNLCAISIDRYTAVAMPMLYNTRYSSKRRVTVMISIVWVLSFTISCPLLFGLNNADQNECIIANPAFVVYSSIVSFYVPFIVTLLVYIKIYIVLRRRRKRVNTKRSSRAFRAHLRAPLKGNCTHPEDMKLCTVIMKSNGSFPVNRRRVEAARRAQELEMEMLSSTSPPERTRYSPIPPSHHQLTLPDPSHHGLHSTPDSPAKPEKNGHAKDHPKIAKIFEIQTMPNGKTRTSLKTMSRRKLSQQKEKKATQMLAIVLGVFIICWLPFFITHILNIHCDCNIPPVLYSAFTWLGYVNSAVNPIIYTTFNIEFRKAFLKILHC
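Measurement of antagonist activity uses fluorescent calcium dye in inducible HEK293 T-REx D2 cells: 10 s baseline, compound addition with 180 s read, EC80 dopamine addition with a further 180 s read.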
D2 ag-1: agonists of human D2 dopamine receptor. AID 485358. activation, % at 2 µM. 340,000 tested, 0.53% active. HEK293 T-REx D2 cells, calcium flux agonist mode;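 active = activation over 3 SD above normal in the single-dose calcium agonist read, cut at about 30% in these data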
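HEK293 Trex D2 cells, tetracycline-induced, o/n 30 C 5% CO2; no-wash Ca dye, RT 30–90 min; 10-cycle baseline, 23 nl cpd added, kinetic Ca read 180 s; agonist hits = positive Ca response.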
D2 ag-2: agonists of human D2 dopamine receptor (beta-arrestin); activation, % (concentration not given with the values); 360,000 tested, 0.084% active; P14416; AID 624465; DiscoveRx PathHunter D2 beta-arrestin, luminescence, 90 min; 100% = 57 uM dopamine signal; in the data active = activation above about 40%; inconclusive = between about 15% and that limit
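Agonist mode: compounds alone added to overnight-plated D2 PathHunter cells for 90 min at 37 C, with 57 uM final dopamine (EC100) defining full response. Beta-arrestin recruitment detected by chemiluminescent reagent, read after 1 h at ambient temperature.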
D2 PAM-1: positive allosteric modulators of human D2 dopamine receptor; P14416; DiscoveRx D2 beta-arrestin cells, luminescence, 90 min; 100% = 57 uM dopamine signal; potentiation, % (test concentration not listed); 360,000 tested, 0.23% active; AID 624464; in the data active = potentiation above about 50%; inconclusive = mostly about 30% to 49%
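D2 cells co-treated with compound plus 50 nM dopamine (EC20) for 90 min at 37 deg C to detect potentiation. Beta-arrestin recruitment was read as enzyme-fragment luminescence after 1 h at ambient temperature. Full response was set by 57 uM dopamine.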
D2 PAM-2: positive allosteric modulators of human D2 dopamine receptor; 340,000 tested, 0.34% active; HEK293 T-REx D2, calcium flux, EC20 dopamine potentiation; potentiation, % at 10 µM; P14416;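 active = potentiation over 3 SD above the plate norm, cut at about 30% in these data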
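Tetracycline-induced Hek293 Trex D2 cells, force-coupled to calcium, loaded with no-wash calcium dye. Compound added with 180 s kinetic read for agonism, then EC20 dopamine and a further 180 s read for potentiation.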
Large screens that a line does not name were inactive.

CN(C)C(=O)CSc1ccc(S(=O)(=O)N2CCOCC2)cn1	none
Fc1ccc(-n2cc(CNCCc3ccncc3)c(-c3ccccc3Cl)n2)cc1	D2 antagonist 31
CCN1CCN(C(=O)C2CC(=O)N(c3ccc(Cl)cc3)C2)CC1 (stereo not drawn)	none
COc1ccc(NC(=O)c2ccc3c(c2)C(=O)N(CC2CCCO2)C3=O)c(OC)c1 (stereo not drawn)	D2 PAM-2 37.4
Cc1oc2c(C)c(O)ccc2c(=O)c1-c1ccc2ccccc2n1	D2 antagonist 44
Cc1cnc(C(=O)Nc2ccccc2-c2nnn(CC(=O)NC3CCCC3)n2)cn1	D2 antagonist 30.4
O=C(Cn1nc(-c2ccccc2)ccc1=O)NCCN1CCN(c2cccc(Cl)c2)CC1	D2 antagonist 64
Cc1cccc(N2CCN(S(=O)(=O)c3ccc4c(c3)NC(=O)CO4)CC2)c1C	none
CN(CC(=O)Nc1ccc(F)c(F)c1F)C(=O)Cc1ccc2c(c1)OCCO2	D2 antagonist 35.1
O=C(c1cn(-c2ccccc2)nc1-c1cccnc1)N1CCN(S(=O)(=O)c2cccc(F)c2)CC1	none
Cc1cc(C)c(NC(=O)c2cc(CN3CCOCC3)on2)c(C)c1	none (no result: D2 antagonist, D2 ag-2, D2 PAM-1)
CCN1CCN(C(=O)c2ccc3c(c2)N(Cc2cccc(F)c2)C(=O)c2ccccc2S3)CC1	none (no result: D2 antagonist, D2 ag-2, D2 PAM-1)
CC[C@H](C)[C@H](NC(=O)[C@H](Cc1ccc(O)cc1)NC(=O)[C@@H](N)C(C)C)C(=O)N[C@@H](Cc1cnc[nH]1)C(=O)N1CCC[C@H]1C(=O)N[C@@H](Cc1ccccc1)C(=O)O	D2 antagonist 34
Cc1cc(C(=O)NCC2CCCCC2)ccc1[N+](=O)[O-]	none (no result: D2 PAM-2)
O=C(c1ccc(F)cc1)N(NC(=O)C(O)(c1ccccc1)c1ccccc1)c1ccccc1	D2 antagonist 40
O=C(Nc1ccc(Cl)cc1Cl)Nn1cnnc1	none
COc1ccccc1C(=O)Nc1nc(-c2ccc(S(=O)(=O)N3CCOCC3)cc2)cs1	D2 PAM-1 56
O=C1CC(c2ccncc2)c2cc3c(cc2N1)OCO3 (stereo not drawn)	D2 antagonist 37.2
COc1cc(N)c(Cl)cc1C(=O)OCC(=O)N1CCc2ccccc21	none
CNC(=O)C[C@@H]1C(=O)N(CCc2ccccc2)CC1(C)C	none (no result: D2 antagonist, D2 ag-1, D2 PAM-2)
O=C(O)CCn1nnc(-c2cccs2)n1	none
CCN(CC)C(=O)NC1CC2CCCC(C1)N2Cc1ccccc1 (stereo not drawn)	D2 antagonist 92
C=CCn1c(/N=C/c2ccc(N(C)C)cc2)nc2ccccc21	none (no result: D2 antagonist, D2 ag-1, D2 PAM-2)
O=C(Cn1c(=O)nc(-c2ccccc2)c2ccccc21)NCc1ccc(F)cc1	none (no result: D2 antagonist, D2 ag-2, D2 PAM-1)
Cc1cc(C)n(CC(=O)O)n1	none
CN1CCN(S(=O)(=O)c2cccc(C(=O)Oc3ccc(C(C)(C)C)cc3)c2)CC1	D2 antagonist 34
O=c1cc(N2CCOCC2)[nH]c(=O)n1-c1ccc(Cl)cc1	D2 antagonist 41
CCC(C)NS(=O)(=O)c1ccc(OCC(=O)Nc2ccc3c(c2)OCCO3)cc1 (stereo not drawn)	D2 PAM-2 48
O=C(Nc1nnc(-c2ccccc2)o1)c1nc2ccccc2s1	D2 ag-1 44
Nc1ccc(C(=O)OC2CCOC2=O)cc1[N+](=O)[O-] (stereo not drawn)	none
CC1(CC(=O)N/N=C/c2ccc(OCc3ccc(Cl)cc3Cl)cc2)OCCCO1	none
COC(=O)c1ccc(NC(=O)COc2cccc(-n3cnnn3)c2)cc1	none
COc1cc(C2c3c(-c4ccccc4)n[nH]c3C(=O)N2c2ccccc2)ccc1O (stereo not drawn)	D2 PAM-1 52
Cc1c(NC(=O)c2ccc(C(C)(C)C)cc2)cccc1[N+](=O)[O-]	none
Cc1cc(CN2CCC(n3nccc3NC(=O)c3ccccc3Cl)CC2)cc(C)c1O	D2 antagonist 55
CCCCn1c(N)c(N(CCC(C)C)C(=O)CN2C(=O)C3CCCCC3C2=O)c(=O)[nH]c1=O (stereo not drawn)	none
CS(=O)(=O)N1CCN(c2cnn(-c3ccccc3)c(=O)c2Cl)CC1	none
O=C(NC1CCCCC1)C(c1ccncc1)N(C(=O)c1csnn1)c1ccc(F)cc1 (stereo not drawn)	D2 antagonist 37
CC1=C(C(=O)OCCOc2ccccc2)C(c2coc3ccccc3c2=O)C2=C(CCCC2=O)N1 (stereo not drawn)	D2 PAM-2 43
O=C(Cn1cc(/C=N/O)c2ccccc21)N1CCOCC1	D2 antagonist 39
Cc1ccc2nc(N3C(=O)C(O)=C(C(=O)c4ccc(C)o4)C3c3ccco3)sc2c1 (stereo not drawn)	D2 antagonist 31
Cc1ccccc1NC(=S)N1CCCC(c2nc3ccccc3[nH]2)C1 (stereo not drawn)	D2 antagonist 32
Cc1ccccc1NC(=O)CSc1nc2c(oc3ccccc32)c(=O)n1Cc1ccco1	none (no result: D2 antagonist, D2 ag-2, D2 PAM-1)
COc1ccc2nc(N=NC3=C(O)CC(C)(C)CC3=O)sc2c1	D2 antagonist 34
Cc1c(C(=O)NCc2ccccc2CN2CCCC2)oc2ccc(F)cc12	D2 antagonist 58.4
c1ccc(Cc2nnc3sc(-c4cccs4)nn23)cc1	D2 antagonist 73
Cc1[nH]c2ccccc2c1/C=N/Nc1ccc([N+](=O)[O-])cc1	none
CCOc1ccc(CN(C)CC(=O)Nc2ccc3c(c2)CCC3)cc1OC	D2 antagonist 30
COc1cc(C(=O)NC2CC3CCCC(C2)N3Cc2ccccc2)cc(OC)c1OC (stereo not drawn)	D2 antagonist 84
Cc1cc(=O)oc2cc(OCC(O)CN3CCN(c4ccc(F)cc4)CC3)ccc12 (stereo not drawn)	D2 antagonist 76, D2 ag-1 73, D2 ag-2 inconclusive
CCc1ccc(NC(=O)COc2cccc(-n3cnnn3)c2)cc1	D2 antagonist 37
CCC(=O)Nc1ccc(NC(=O)c2ccccc2)nc1	D2 antagonist 32
Cc1ccccc1-n1ncc2c([N+](=O)[O-])cc([N+](=O)[O-])cc21	D2 PAM-1 83
CCc1nnc(NC(=O)COc2ccc(N(C)S(=O)(=O)c3ccc(C)cc3)cc2)s1	D2 antagonist 39.9
O=C(NCCc1ccccc1)C(=O)NCC(c1cccs1)S(=O)(=O)c1cccs1 (stereo not drawn)	none (no result: D2 antagonist, D2 ag-2, D2 PAM-1)
CCOC(=O)c1ccc(N2C=C(C(=O)OC)C(c3ccc(OC)c(O)c3)C(C(=O)OC)=C2)cc1	none
Cc1ccc(NC(=O)c2c(C)oc3ccc(O)c(CN4CCCCC4)c23)c(C)c1	none (no result: D2 antagonist, D2 ag-2, D2 PAM-1)
O=C(COC(=O)c1cccc(OC(F)F)c1)Nc1ncccn1	none (no result: D2 antagonist, D2 ag-1, D2 PAM-2)
COc1ccc(N2CCN(C(=O)COC(=O)c3cccc(S(=O)(=O)Nc4cccc(C)c4)c3)CC2)cc1	D2 antagonist 40
COc1cc(/C=N/Nc2nc(C)cc(C)n2)ccc1OC(=O)c1ccco1	none
Cc1cc(N/N=C/c2ccccc2O)nc(-c2ccccc2O)n1	none
COc1ccc(N(C)S(=O)(=O)c2cccc(C(=O)NCC(c3cccs3)N(C)C)c2)cc1 (stereo not drawn)	D2 antagonist 46.1
CC(=O)c1ccc(S(=O)(=O)N2CCN(CCOc3ccc(Br)cc3)CC2)cc1	none
O=C(CN1C(=O)COc2ccc(S(=O)(=O)N3CCOCC3)cc21)NCc1ccc(Cl)cc1	none (no result: D2 antagonist, D2 ag-2, D2 PAM-1)
